40 molecules from PubChem BioAssay (NCI) can be followed below.

The panel holds about 83,000 compounds, 20% with a hit somewhere; the sample as a whole holds those more often.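 Interpretation: 100, growth as untreated; towards 0, rising growth inhibition; 0, no net growth; 0 to -100, cell death. Compounds scoring below 10 were considered active.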 Values without a mark were called inactive. Calls of active or inactive are those of the source.

The first test deals with SNB-19 CNS. Put plainly: NCI-60 one-dose screen, 48 h (100 = growth as untreated, 0 = no growth, -100 = all killed). Conditions: 10 µM unless noted.
Regarding `O=C1Nc2ccc(Cl)cc2/C1=C/c1cccs1`, the growth was 84.3%.

For `CCCCCCCSc1ncnc2[nH]ncc12`, the growth was 80.9%.

For `COc1cccc(C2=NN(C(C)=O)C(c3cc(OC)c(OC)c(OC)c3)C2)c1` (stereo not given), the growth was 26.9%.

As to `COc1c(O)cc2c(c1CC=C(C)C)OC(=O)c1c(cc(O)c(CC=C(C)C)c1O)O2`, the growth was 48.4%.

For the molecule `O=CN1N=C(c2ccc(Nc3ccnc4cc(Cl)ccc34)cc2)CC1c1ccc(Cl)cc1` (stereo not given), the growth was 44.5%.

With `CCOC1Oc2ccccc2C(=O)/C1=N/c1nccs1` (stereo not given), the growth is 91.7%.

For the molecule `NC(=O)NC1(C(=O)O)CCCC1`, the growth is 113%.

As to `O=c1ccn(C2CC=C(CO)O2)c(=O)[nH]1` (stereo not given), the growth was 108%.

Consider `CC1CN(/N=C/c2ccc([N+](=O)[O-])o2)C(=N)O1` (stereo not given), for which the growth was 99.7%.

In the case of `N/C(=N\c1nc2ccccc2s1)NC(=O)Nc1ccccc1Cl`, the growth is 37.4%.

Consider `O=Cc1ccccc1C(=O)O`, for which the growth was 107%.

Take `O=c1[nH]cc(Nc2cc(Cl)c3nonc3c2[N+](=O)[O-])c(=O)[nH]1`: the growth was 95.4%.

Turning to `Nc1nc(Nc2ccccc2SSc2ccccc2Nc2nc(N)nc(-c3cccc(Cl)c3)n2)nc(-c2cccc(Cl)c2)n1`, the growth is 96.1%.

Take `CCCCCCCCCCCCC1CCCC(C)C1` (stereo not given): the growth is 104%.

As for `COc1ccc2nc(N/N=C(\C)c3ccccn3)cc(C)c2c1`, the growth is 23.9%.

As for `COc1cc(C(=O)c2cc3c(cc2C)OCO3)cc(OC)c1OC`, the growth was 50.7%.

On to `NC(=N\N=C/Cc1ccccc1)/C(N)=N\N=C\Cc1ccccc1`, for which the growth was 96.6%.

Take `CCSc1nc(-c2cccs2)n2nc(-c3ccco3)cc2n1`: the growth was 109%.

Turning to `COc1ccc2c(c1)[n+](=O)c(C(=O)/C=C/c1cc(OC)c(OC)c(OC)c1)c(C)n2[O-]`, the growth was 67.1%.

For `O=C(CNC(=O)c1cccc2ccccc12)Nc1ccccc1Oc1cccc(O)c1`, the growth is 38% [5 µM].

As to `CN1C(=O)C(C2=NN(C=O)C(c3ccc(F)cc3)C2)C(=O)N(C)C1=O` (stereo not given), the growth was 92.4%.

Turning to `Cc1ncc(C(=O)Nc2ccc(CN3CCN(C)CC3)c(C(F)(F)F)c2)cc1C#Cc1cncc2ncccc12`, the growth is 107%.

Consider `O=C1C=CC(=O)N1c1ccccc1N1C(=O)C=CC1=O`, for which the growth was 91%.

`N#Cc1c(-c2ccccc2)cc(-c2ccccc2)n(CCCCCCC(=O)O)c1=O`: the growth is 96.3%.

Consider `COc1ccc(C2CC(c3ccc4c(c3)OCO4)=NN2C=O)cc1` (stereo not given), for which the growth was 93.9%.

Take `O=C(O)C1CCN(S(=O)(=O)c2ccc(-c3ccccc3)cc2)CC1`: the growth is 103%.

As to `CC[C@@H](C)/C=C(C)/C=C/C(=O)c1c(O)c(-c2ccc(O)cc2)cn(OC2CC(=O)CCC(C)OC(=O)CC2O)c1=O` (stereo not given in full), the growth is 22.9%.

For the molecule `CCCCCCCCN(CCO)CCCCCCCC`, the growth is 113%.

With `O=C(Nc1ccc2c(c1)C(=O)c1ccccc1-2)c1ccccc1`, the growth is 73%.

In the case of `CN(C)CCCNc1nn2c(=O)c3ccccc3nc2c2ccccc12`, the growth was 69.7%.

Consider `CCN(CC)CCNCC(=O)Oc1ccc(/C=C/C(=O)CC(=O)/C=C/c2ccc(OC(=O)CNCCN(CC)CC)c(OC)c2)cc1OC`, for which the growth is 22%.

As to `Nc1c(C(=O)Nc2cccc(Cl)c2)sc2nc3c(cc12)C(O)CCC3` (stereo not given), the growth was 65.9%.

In the case of `N#CC1c2ccccc2C=CN1C(=O)N(c1ccccc1)c1ccccc1` (stereo not given), the growth was 98.5%.

Regarding `C=C1CCC2C3(C)COC(c4ccccc4)OC3CCC2(C)C1C/C=C1/C(=O)OCC1OC(C)=O` (stereo not given), the growth is 95.6%.

The test system of a further test is U251 CNS. The test is described as above. The conditions noted are these: 10 µM unless noted.
`CCOc1cc(/C=C/C(=O)C(C(=O)/C=C/c2ccc(OC(=O)CNc3nc4ccccc4[nH]3)c(OCC)c2)C(=O)CNc2nc3ccccc3[nH]2)ccc1OC(=O)CNc1nc2ccccc2[nH]1`: the growth is -61.5% (active).

Take `NS(=O)(=O)N(c1cc(C(F)(F)F)cc(C(F)(F)F)c1)C1CCN(Cc2ccc(C(F)(F)F)cc2)CC1`: the growth is 33%.

Turning to `CCCCCCCSc1ncnc2[nH]ncc12`, the growth was 38.3%.

With `CO[C@H]1/C=C/O[C@@]2(C)Oc3c(C)c(O)c4c(O)c(c(/C=N/N5C(C)CN(Cc6ccc(C#N)cc6)CC5C)c(O)c4c3C2=O)NC(=O)/C(C)=C\C=C\[C@H](C)[C@H](O)[C@@H](C)[C@@H](O)[C@@H](C)[C@H](OC(C)=O)[C@@H]1C` (stereo not given in full), the growth was 34.9%.

Consider `COc1cccc(C2=NN(C(C)=O)C(c3cc(OC)c(OC)c(OC)c3)C2)c1` (stereo not given), for which the growth was 31.1%.

As to `COc1c(O)cc2c(c1CC=C(C)C)OC(=O)c1c(cc(O)c(CC=C(C)C)c1O)O2`, the growth is 27.2%.

Take `O=CN1N=C(c2ccc(Nc3ccnc4cc(Cl)ccc34)cc2)CC1c1ccc(Cl)cc1` (stereo not given): the growth is 27.6%.

For `CCOC1Oc2ccccc2C(=O)/C1=N/c1nccs1` (stereo not given), the growth is 82%.

With `NC(=O)NC1(C(=O)O)CCCC1`, the growth is 99.9%.

`O=c1ccn(C2CC=C(CO)O2)c(=O)[nH]1` (stereo not given): the growth is 102%.

As for `CC1CN(/N=C/c2ccc([N+](=O)[O-])o2)C(=N)O1` (stereo not given), the growth was 101%.

In the case of `N/C(=N\c1nc2ccccc2s1)NC(=O)Nc1ccccc1Cl`, the growth is 19.1%.

With `Nc1nc(Nc2ccccc2SSc2ccccc2Nc2nc(N)nc(-c3cccc(Cl)c3)n2)nc(-c2cccc(Cl)c2)n1`, the growth is 78.5%.

Take `COc1ccc(-n2cnc3cc(C(=O)N4CCCCC4)ccc32)cc1`: the growth was 96.6%.

As for `COc1ccc2nc(N/N=C(\C)c3ccccn3)cc(C)c2c1`, the growth is -85.5% (active).

Regarding `NC(=N\N=C/Cc1ccccc1)/C(N)=N\N=C\Cc1ccccc1`, the growth was 106%.

In the case of `CCSc1nc(-c2cccs2)n2nc(-c3ccco3)cc2n1`, the growth is 91.4%.

On to `COc1ccc2c(c1)[n+](=O)c(C(=O)/C=C/c1cc(OC)c(OC)c(OC)c1)c(C)n2[O-]`, for which the growth was 55.6%.

For `CN1C(=O)C(C2=NN(C=O)C(c3ccc(F)cc3)C2)C(=O)N(C)C1=O` (stereo not given), the growth was 92.3%.

Take `O=C1C=CC(=O)N1c1ccccc1N1C(=O)C=CC1=O`: the growth is 108%.

Turning to `COc1ccc(C2CC(c3ccc4c(c3)OCO4)=NN2C=O)cc1` (stereo not given), the growth was 102%.

In the case of `O=C(O)C1CCN(S(=O)(=O)c2ccc(-c3ccccc3)cc2)CC1`, the growth is 104%.

As to `CC[C@@H](C)/C=C(C)/C=C/C(=O)c1c(O)c(-c2ccc(O)cc2)cn(OC2CC(=O)CCC(C)OC(=O)CC2O)c1=O` (stereo not given in full), the growth was 11.1%.

As to `CCCCCCCCN(CCO)CCCCCCCC`, the growth was 102%.

In the case of `O=C(Nc1ccc2c(c1)C(=O)c1ccccc1-2)c1ccccc1`, the growth is -13.9% (active).

As for `CN(C)CCCNc1nn2c(=O)c3ccccc3nc2c2ccccc12`, the growth was 57.2%.

Consider `Nc1c(C(=O)Nc2cccc(Cl)c2)sc2nc3c(cc12)C(O)CCC3` (stereo not given), for which the growth was 17.4%.

Regarding `N#CC1c2ccccc2C=CN1C(=O)N(c1ccccc1)c1ccccc1` (stereo not given), the growth was 57.4%.

Turning to `C=C1CCC2C3(C)COC(c4ccccc4)OC3CCC2(C)C1C/C=C1/C(=O)OCC1OC(C)=O` (stereo not given), the growth is 71.2%.

As to `O=C1CNc2cc(Cl)ccc2N1`, the growth was 101%.

For `COCCOCCOCCOCCOc1ccc2c(c1)C(=O)c1nc3ncccc3c(=O)n1-2`, the growth was -63.6% (active).
